iPSC survival up: increases survival of single human iPS cells | hiPSC single-cell survival, ATPlite luminescence; 100% = ROCK inhibitor wells, 0% = DMSO | survival enhancement, % at 20 µM | 360,000 tested, 0.044% active | AID 602274; in the data active means survival enhancement above about 18%;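 further: cells exposed to compounds for 16 hours before the ATP read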
CF NFkB inh: inhibitors of cystic fibrosis induced NF-kB. KKLEB NF-kB-GFP reporter, PAF-induced, GFP fluorescence overnight. 360,000 tested, 0.86% active. inhibition, % at 5 µM. AID 588850;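 active means at least 50% inhibition at 5 µM, scaled per plate between neutral and stimulator controls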;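 further: PAF is a Pseudomonas aeruginosa culture filtrate used as stimulus; plate controls were PAF-stimulated DMSO wells for no effect and unstimulated DMSO wells for full effect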
C8 TRAIL sens: caspase-8 TRAIL sensitization; NB7+C8 cells + TRAIL, ATPlite viability luminescence; inhibition (viability loss, TRAIL sensitization), % at 10 µM; 360,000 tested, 1% active; AID 624354;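 active means compounds causing at least 50% loss of cell viability in the single-dose screen, relative to plate controls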
KKLEB tox: reduces viability of KKLEB cystic fibrosis airway cells; activity change (cytotoxicity), % at 5 µM; KKLEB CF airway cells viability, ATPlite luminescence, overnight; stronger effect = lower value; cells stimulated with P. aeruginosa culture filtrate; 360,000 tested, 0.36% active;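 active means corrected activity change at or below -50% at 5 µM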
PPC-1+TRAIL kill: PPC-1 cancer cell killing with TRAIL present; PPC-1 cells + TRAIL, ATPLite viability luminescence; cell killing (% activity), % at 4 µM or 5 µM; 220,000 tested, 0.41% active;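 active means cell killing above 50% in the first pass at 4 µM, then a duplicate retest at 5 µM averaging 50% or more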;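 further: plate controls were cells with TRAIL plus DMSO for no effect and medium-only wells lacking cells for full effect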
HIF-2a block: inhibitors of HIF-2a; inhibition, % at 18.8 µM; 360,000 tested, 0.72% active; 786-0 RCC cells HIF-2a reporter, luciferase luminescence, overnight;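 active means inhibition of the luminescence signal of 40% or more relative to plate controls, in a single-dose primary screen at 18.75 µM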
* marks the source's active call; other numbers are inactive results; nt = no result shown. A selection: hits, their analogues and other compounds. The true share with any hit is near 2.2%.

SMILES	iPSC survival up	CF NFkB inh	C8 TRAIL sens	KKLEB tox	PPC-1+TRAIL kill	HIF-2a block
Cc1ccc(CNC(=O)c2cc(S(=O)(=O)N3CCCCC3)ccc2N2CCOCC2)cc1	2	1	9	4	nt	8
CCC(=O)Nc1c(C#N)c2nc3ccccc3nc2n1C1CCCCC1	-2	5	4	-3	-1	8
CN(C)c1ccc(N=Nc2ccc(C(=O)O)cc2)cc1	0	3	51*	2	nt	54*
Cc1c(C(=O)Nc2ccc(C(F)(F)F)cc2)sc2ncn(CC(=O)N3CCN(c4ccccn4)CC3)c(=O)c12	1	17	30	-17	nt	11
COC(=O)c1c(NC(=O)CCl)sc(C(=O)N2CCOCC2)c1C	0	50*	2	-40	nt	-2
O=C(/C=C/c1cccc([N+](=O)[O-])c1)c1ccc([N+](=O)[O-])o1	13	97*	46	-89*	nt	44*
CC(C)(OC(=O)c1ccc(F)cc1)c1cc2ccccc2c(=O)o1	-3	-8	5	12	nt	-18
Cc1c(C(=O)N/N=C/c2ccc(Cl)cc2)[nH]c2ccc(Cl)cc12	-2	62*	-25	-44	-2	13
Clc1cccc(-c2ccc(CNCCCN3CCOCC3)o2)c1	-1	3	1	-27	2	6
N#Cc1cc2cc3c(cc2nc1SCC(=O)N1CCCC1)OCCO3	-1	1	-12	3	nt	-193
CC(=O)c1c(C)oc2c1C(=O)c1ccccc1C2=O	-1	86*	39	-26	8	17
Cn1c(=O)c2c(nc(NCc3cccnc3)n2Cc2cccc(C(F)(F)F)c2)n(C)c1=O	-4	-9	26	4	13	21
CN(C(=O)c1ccccc1C(=O)OCC(=O)Nc1ccc(S(N)(=O)=O)cc1)c1ccccc1	0	14	9	10	nt	9
Cc1ccc2c(C)nc(Nc3nc(CSc4nc5ccccc5[nH]4)cc(=O)[nH]3)nc2c1	2	99*	41	-58*	24	-28
CCN1CCN(c2ccc(S(=O)(=O)N3CCOCC3)cc2NC(=O)/C=C/c2ccc([N+](=O)[O-])cc2)CC1	0	-29	53*	-1	nt	-13
Cc1c(C(=O)c2no[n+]([O-])c2C(=O)c2cnn(C)c2C)cnn1C	-5	63*	-3	-27	8	-10
COc1ccc(NC(=O)CCNS(=O)(=O)c2cc(Br)cnc2N)cc1OC	0	11	-16	5	nt	13
O=C(Nc1ccc2c(c1)OCCO2)c1cc2sccc2n1Cc1ccccc1	4	-1	-4	4	17	-83
COc1cccc(/C=C2/Sc3ccc(C(=O)NCCN4CCCCCC4)cc3NC2=O)c1	-1	6	75*	-7	nt	15
Cc1ccc(-c2ccc(/C=C3\C(=O)ON=C3c3ccccc3)o2)c([N+](=O)[O-])c1	-2	52*	45	1	14	95*
Cc1ccc(NC(=O)CN(C)C(=O)c2cc3ccccc3o2)cc1	1	-20	0	6	19	13
COc1ccccc1NC(=O)CCCCCN1C(=O)c2cccc([N+](=O)[O-])c2C1=O	1	-32	-18	1	nt	14
CCOc1ccc2c(c1)-c1c(ssc1=S)C(C)(C)N2C(=O)c1ccco1	-2	53*	12	-12	2	17
N#Cc1ccc(NC(=O)Nc2ccc(Cl)cc2)cc1	1	22	58*	-6	0	-190
C[C@]12CCC(=O)C=C1CC[C@@H]1[C@@H]2[C@@H](O)C[C@@]2(C)[C@H]1CC[C@]2(O)C(=O)COC(=O)CCC(=O)O	1	75*	-2	10	16	26
COc1ccc(-c2ccc3c(c2)c(Sc2ccccc2)c(-c2ccccc2)n3C)cn1	0	nt	8	nt	nt	7
C[C@@H]1CN([C@@H](C)CO)C(=O)Cc2cc(NC(=O)Nc3ccc(F)cc3)ccc2O[C@@H]1CN(C)Cc1ccc(Cl)c(Cl)c1	-1	52*	-7	-20	nt	-39
N/C(=N\OC(=O)c1ccc(Cl)c(Cl)c1)c1cccnc1	2	-10	83*	1	15	-150
COc1cccc(-n2nnnc2S(C)(=O)=O)c1	-5	94*	0	-32	-1	87*
CN(Cc1ccccc1)S(=O)(=O)c1ccc(Cl)c(C(=O)OCC(=O)NC2CCS(=O)(=O)C2)c1 (centres undefined)	0	-9	-7	13	nt	-8

Source: PubChem (Sanford-Burnham Center for Chemical Genomics)
